# Compound activity deposited in PubChem by The Scripps Research Institute Molecular Screening Center.
# CHRM1 PAM – potentiates human M1 receptor response to acetylcholine. P11229. CHO-K1 hM1, Fluo-8 calcium fluorescence, ACh EC20; 0% = ACh EC20, 100% = maximal ACh. activation, % at 3 µM. hit rate 0.088% among 360,000; in the data active = activation above about 19%, passing the limit was not always enough
# Target sequence (P11229 whole entry, looked up): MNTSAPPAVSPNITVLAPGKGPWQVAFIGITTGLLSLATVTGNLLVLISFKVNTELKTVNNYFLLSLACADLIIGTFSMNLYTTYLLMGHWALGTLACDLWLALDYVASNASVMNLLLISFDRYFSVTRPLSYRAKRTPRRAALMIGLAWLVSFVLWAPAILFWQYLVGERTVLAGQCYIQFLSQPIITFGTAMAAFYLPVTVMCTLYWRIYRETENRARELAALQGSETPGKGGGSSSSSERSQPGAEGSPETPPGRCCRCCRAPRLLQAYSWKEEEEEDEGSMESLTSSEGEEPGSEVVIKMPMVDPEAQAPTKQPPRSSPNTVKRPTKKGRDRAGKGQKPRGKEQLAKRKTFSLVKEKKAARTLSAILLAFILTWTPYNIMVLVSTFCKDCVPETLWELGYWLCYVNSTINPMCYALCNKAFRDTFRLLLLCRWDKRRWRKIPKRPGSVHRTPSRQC
# CHO-K1 Ca antag – counter-screen for M1 antagonists: effect in parental CHO-K1 cells | ATP-induced calcium, Fluo-8 fluorescence | inhibition, % at 3 µM | hit rate 0.6% among 360,000 | AID 602250;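 active = inhibition above a per-plate cutoff, the plate's mean sample inhibition plus 3 SD, cut at about 24% in these data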;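 also: 0% = DMSO plus EC80 ATP and 100% = DMSO alone without ATP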
# M1 ag – human M1 muscarinic receptor agonism; activation, % at 3 µM; CHO-K1 hM1, Fluo-8 calcium fluorescence, agonist mode; 0% DMSO, 100% acetylcholine EC100; P11229; hit rate 0.33% among 360,000;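 active = activation above the run's mean compound activation plus 3 SD, cut at about 16% in these data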;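 also: peak over basal fluorescence ratio within a 140 s kinetic read after compound addition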
# CHO-K1 Ca PAM – nonselective activator or artifact in parental CHO-K1 calcium assay; hit rate 0.02% among 360,000; activation, % at 3 µM; ATP EC20, Fluo-8 calcium fluorescence; 0% at ATP EC20, 100% at ATP max;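 active = activation above the run cutoff, the mean activation of all test compounds plus 3 SD, cut at about 40% in these data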;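 also: peak over basal fluorescence ratio in a 140 s read after ATP addition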
# CHRM1 antagonist – antagonists of human M1 muscarinic receptor; P11229; AID 588852; hit rate 1.3% among 360,000; inhibition, % at 3 µM; CHO-K1 hM1, Fluo-8 calcium fluorescence, ACh EC80 antagonist;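 active = percent inhibition above its own plate's cutoff, namely the mean of that plate's compound wells plus 3 SD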;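 also: peak over basal fluorescence ratio during 140 s after agonist addition; 0% = ACh EC80 plus DMSO and 100% = DMSO alone without agonist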
# CHO-K1 Ca ag – M1 agonist counterscreen hit in parental CHO-K1 cells. AID 602248. activation, % at 3 µM. hit rate 0.48% among 360,000. Fluo-8 calcium fluorescence; scaled to maximal ATP response, vehicle zero; in the data active = activation above about 15%;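 also: untransfected CHO-K1 host cells lacking M1 receptor as counterscreen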
# Starred values were filed as active, the others as inactive. Hits are enriched below; roughly 2.3% of the tested compounds scored in any of these assays.
SMILES,CHRM1 PAM,CHO-K1 Ca antag,M1 ag,CHO-K1 Ca PAM,CHRM1 antagonist,CHO-K1 Ca ag
Nc1c([N+](=O)[O-])cc2c3c(cccc13)CC2,22,9,-1,22,-13,-1
Cc1ncc([N+](=O)[O-])n1S(=O)(=O)c1ccc2c(c1)OCCO2,12,-6,-2,13,-9,0
CCOC(=O)C1CCCN(CC(=O)Nc2c(F)c(F)c(F)c(F)c2F)C1 (stereo not given),1,-2,10,8,-3,0
O=C(CCn1c(SCC(=O)NCc2ccco2)nc2ccccc2c1=O)NCCc1ccccc1,1,-5,-3,16,-3,3
O=C(CN1C(=O)NC(c2ccccc2)(c2ccccc2)C1=O)NC1CCCCC1,11,5,-2,30,-12,0
Cc1ccc2c(c1)C(=O)C(=O)N2CCCOc1ccccc1C,10,-19,0,21,-8,3
Cn1nc(C(F)(F)F)c(C(=O)Nc2ccc(F)cc2F)c1Sc1cccc(C(F)(F)F)c1,-16,-10,-4,-6,34*,1
CC(C)(C)NS(=O)(=O)c1ccc(NC(=S)NC(=O)C2CC2)cc1,6,-1,0,-3,-12,4
CC(C)c1ccc(OCCCCN2CCCCC2)cc1,-25,-7,-8,-3,60*,4
CN(C)CCCN(Cc1ccccc1)C(=S)Nc1cccc(C(F)(F)F)c1,-5,4,-6,4,7,2
O=C(N/N=C/c1cccs1)c1ccc2nc[nH]c2c1,-11,14,0,-16,35*,4
O=c1ccn([C@@H]2O[C@H](CNCc3cccc4c3sc3ccccc34)[C@@H](O)[C@H]2O)c(=O)[nH]1,5,-12,-3,16,-34,0
COC(=O)C1(CCSC)NC(c2ccc(O)c(OC)c2)C2C(=O)N(c3ccc(C)cc3)C(=O)C21 (stereo not given),4,-10,25*,20,-5,3
Cc1ccc(OC(=O)N(C)C[C@H]2OCc3cn(nn3)CCCC(=O)N([C@H](C)CO)C[C@@H]2C)cc1,6,-3,-3,15,-10,0
O=c1[nH]c2cc3c(cc2cc1CN(CCc1ccccc1)C(=S)NCCCN1CCOCC1)OCCO3,1,60*,-6,-12,-11,-2
CCOc1cc(N2CCOCC2)c(OCC)cc1NC(=O)COC(=O)c1cc(C)oc1C,2,25*,-2,-6,-5,0
CCCOc1ccc(C(=O)N2CCCC2C(=O)O)cc1 (stereo not given),28*,-31,3,14,-24,0
CC(C)(C)c1ccc(OCCCN2CCCC2)cc1,5,-3,-8,17,-17,2
COc1ccc(OCCOC(=O)Nc2ccccc2)cc1,-1,4,-4,4,31*,1
CCn1ccnc1CN1CCc2c([nH]c3ccccc23)C1CC(C)C (stereo not given),-10,-12,-6,7,8,3
COc1ccc(-n2c(SCC(N)=O)nc3nc4c(cc3c2=O)COC(C)(C)C4)cc1,4,1,-4,4,4,1
Cc1ccccc1S(=O)(=O)N(C)C[C@@H]1OCc2cnnn2CCCC(=O)N([C@@H](C)CO)C[C@@H]1C,-7,-8,-10,17,-2,0
Nc1nnc2cc(Cl)ccc2n1,28*,-22,8,-5,-16,0
Cc1cc(N2CCN(c3ccccn3)CC2)n2c(nc3ccccc32)c1C#N,0,29*,0,2,1,1
COc1ccc(/C=N/NC(=O)/C(=C/c2ccccc2)CCO)cc1,29*,-3,-5,-4,2,0
SMILES,CHRM1 PAM,CHO-K1 Ca antag,M1 ag,CHO-K1 Ca PAM,CHRM1 antagonist,CHO-K1 Ca ag
OC(C#CCN1CCCC1)(c1ccccc1)c1cccc(F)c1 (stereo not given),-28,1,-15,6,101*,0
O=C(NC1CC1)c1cccc(S(=O)(=O)N2CCOCC2)c1,14,-21,-4,16,-16,0
COc1cc2c(cc1OC)-c1nnc(C)n1C1(CCCC1)C2,4,27*,-4,-9,-4,-1
Cn1nc(C(F)(F)F)c(-c2cccc(C(F)(F)F)c2)c1NC(=O)Nc1ccc(F)cc1,-19,33*,3,-25,38*,15*
C/C(=N\OCc1ccc(C#N)cc1)c1ccc(S(=O)(=O)N(C)C)cc1,-18,9,-3,-7,28,15*
O=c1nc(-c2ccccc2)c2cc(Br)ccc2[nH]1,15,-4,5,-3,-7,0
O=C(COC(=O)CCC1CCCC1)Nc1ccc(F)cc1Cl,15,-15,-4,12,-14,0
CCCN(CC(=O)Nc1ccccc1OC)C(=O)c1ccc2[nH]c3c(c2c1)CC(C)CC3 (stereo not given),13,-11,7,5,7,2
CN1C[C@@H]2C(c3ccccc3)C3(c4cccnc4)CC2(C3)[C@H]1c1ccccc1 (stereo not given in full),-34,-2,-11,13,97*,0
CC(=O)N1CCc2[nH]c3ccccc3c2C1,9,14,-1,-4,4,-1
CCN1/C(=C/c2ccc3cc(C)cc(C)c3[n+]2CC)Sc2cc(C)ccc21,-13,40*,18*,-11,55*,21*
CCOC(=O)c1sc(NC(=O)CN2C(=O)NC3(CCCCCCC3)C2=O)c(C(=O)OCC)c1C,2,-18,-1,18,-33,2
COC(=O)c1cc(OC(=O)CCc2ccc(OC)c(OC)c2)cc(C(=O)OC)c1,8,-10,-5,10,-12,2
C/C(CC(=O)NC(C)(C)C)=N\NC(N)=S,10,-8,-7,8,-10,0
COc1ccccc1C1N(c2cc(Cl)ccc2OC)C(=O)C2CCCN21 (stereo not given),3,27*,-5,-13,-7,0
Cc1cccc(C)c1OCc1nnc(SCC(=O)Nc2nccs2)o1,-17,-1,0,11,25*,3
O=C1NC(=S)NC1=Cc1ccc(Cl)cc1Cl,1,26*,-2,-14,-3,0
Cc1ccn2c(NCc3ccccc3)c(-c3cccc(SC4CCCCC4)c3)nc2c1,-10,-20,-7,8,10,0
CC1(C(=O)Nc2ccc3c(c2)OCO3)CCN1C(=O)Cc1ccc(-c2ccccc2)cc1 (stereo not given),-17,8,7,16,38*,10
Cc1ccc(OCC(=O)Nc2cc(S(=O)(=O)N3CCCCC3)ccc2N2CCN(C)CC2)c(C)c1,-9,-8,-8,-1,7,0
